High-throughput results as filed in PubChem.
S aureus helic – inhibitors of S. aureus replicative helicase, primary screen, biochemical, fluorescence unwinding readout. inhibition, % (concentration not given with the values). purified S. aureus helicase, fluorescence unwinding assay. 0.05% of 120,000 active; in the data active = inhibition above about 25%, passing the limit was not always enough;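 note: 0% = mean of negative control wells and 100% = mean of positive control wells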
Sa growth 42C – S. aureus growth inhibition at 42 and 30 °C, primary screen, LtaS inhibitor project, RN4220, two temperatures | OD600, 20 h, 42 °C; hits give low values | relative growth, % (no concentration beside the values) | 0.53% of 170,000 active | AID 720641, 2013;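 active = relative growth at most 50% at the other temperature and 20+ points below 30 °C, or under 10% at both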
Starred values were filed as active, the others as inactive; nt = no result given. Most compounds without a hit are left out; they make up all but 0.52% or so of the library.

SMILES	S aureus helic	Sa growth 42C
Clc1ccccc1-c1nnc(-c2ccccc2CN2CCN(c3ccccc3)CC2)o1	-12	100
CS(=O)(=O)c1ccc([C@@H](O)[C@@H](COC(=O)CN)NC(=O)C(Cl)Cl)cc1	nt	52
Cn1c(=NC(=O)C2CCCCN2S(=O)(=O)c2cccc3nsnc23)sc2ccccc21 (centres undefined)	-16	87
COc1ccc(C(=O)CC(=O)c2ccccc2O)cc1	16	87
CCn1cc(CN(C)C(=S)Nc2sc3c(c2C(=O)OC)CCC(C)C3)c(C)n1 (centres undefined)	28	95
O=C(CSc1nc(=O)n(CCCN2CCOCC2)c2c1CCC2)Nc1nccs1	10	108
Cc1ccc2oc(-c3ccccc3)cc(=NCCO)c2c1	44*	103
c1ccc(-n2ncc3c(OCc4nc5ccccc5s4)ncnc32)cc1	-20	80
CC1=CC(C)=NC2Nc3c(C)cc(C)cc3C(=N)C12 (centres undefined)	66*	85
Oc1c(C(Nc2ccccn2)c2ccccc2F)ccc2cccnc12 (centres undefined)	nt	17
Cc1nn(-c2ccccc2)c2c1N(CC(=O)N1CCCCC1)C(=O)CS2	-1	102
Cn1c(=O)n(C)c2cc(/C=N/NC(=O)Nc3ccccc3)ccc21	10	74
O=C(C1=COCCO1)N1c2ccccc2Sc2ccccc21	3	98
CC(=O)N/C(=C/c1ccoc1)C(=O)O	nt	100
Cc1n[nH]c(C)c1CCCCCOc1ccccc1	13	0.0*
COC(=O)c1cc(COC(=O)c2ccc(Cl)cc2)oc1C	-16	93
O=C(CCN1C(=O)c2ccccc2C1=O)Oc1cccc2cccnc12	-8	-0.6*
CCNC(=O)c1snc(Nc2ncc(C)o2)c1N	-23	103
O=C1CN(CC(=O)Nc2ccc(C(F)(F)F)cc2)CCN1	-11	102
CCC(C)S(=O)(=O)c1oc(-c2cccs2)nc1S(=O)(=O)c1ccccc1 (centres undefined)	nt	3.7*
CCCSC(=S)c1c(C)[nH]n(-c2ccccc2)c1=O	-7	0.2*
COC(=O)c1ccc(C2C3C(=CC4CCC3N4C)C(C#N)=C(N)C2(C#N)C#N)cc1 (centres undefined)	0	104
O=C(Nc1nnc(-c2cccs2)o1)c1ccccc1	-19	nt
O=C(C1=NN(C2CCS(=O)(=O)C2)C(=O)CC1)N1CCc2ccccc2C1 (centres undefined)	-10	97
CCOc1cccc(C(=O)Oc2cccc3ccc(C)nc23)c1	6	80
C=CCN(CC=C)Cn1nc(Nc2ccccc2F)sc1=S	-11	71
COc1ccc2c(ccc(/C=C3\Sc4ccccc4N3C)[n+]2C)c1	-222	4.7*
